Screening results from PubChem.
Only a selection was taken, and hits are over-represented in it overall.
TbREL1 primary = TbREL1 inhibition, primary screen; AID 1117264; TbREL1 RNA ligation, FRET fluorescence; P86926; actives 0.49% (n = 89,000); inhibition, % at 9.66 µM;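 active = inhibition above the mean inhibition across all screened compounds plus 3 SD, cut at about 11% in these data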;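 note: 0% = plate median of test wells and 100% = NSC42067 control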
Target sequence (P86926 whole entry, looked up): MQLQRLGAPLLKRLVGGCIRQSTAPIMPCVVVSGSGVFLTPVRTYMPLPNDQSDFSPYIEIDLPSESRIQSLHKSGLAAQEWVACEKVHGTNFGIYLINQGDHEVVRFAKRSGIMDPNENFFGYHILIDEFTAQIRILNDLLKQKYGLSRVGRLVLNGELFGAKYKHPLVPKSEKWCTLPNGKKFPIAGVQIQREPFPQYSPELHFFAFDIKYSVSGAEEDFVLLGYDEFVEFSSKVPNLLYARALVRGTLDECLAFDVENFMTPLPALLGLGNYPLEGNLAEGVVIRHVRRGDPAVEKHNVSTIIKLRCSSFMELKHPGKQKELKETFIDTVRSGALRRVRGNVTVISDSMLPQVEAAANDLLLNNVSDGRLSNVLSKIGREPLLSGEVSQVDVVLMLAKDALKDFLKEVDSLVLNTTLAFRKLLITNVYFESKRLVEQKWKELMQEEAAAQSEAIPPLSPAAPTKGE
TbREL1 conf = TbREL1 inhibition, confirmation; inhibition, % at 9.66 µM; AID 1117282; shares compounds with TbREL1 primary; TbREL1 RNA ligation, FRET fluorescence; actives 37% (n = 390);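 active = mean inhibition across replicates above a set limit taken from the earlier primary screen, cut at about 11% in these data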;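 note: 0% = REL1 with substrate and DMSO and 100% = REL1 plus control inhibitor NSC42067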
An asterisk follows results filed as active.

SMILES	TbREL1 primary	others
CC(=O)N1c2cc(S(=O)(=O)N3CCN(c4ccccc4F)CC3)c(Br)cc2CC1C (centres undefined)	1
CCOC(=O)C1(Cc2ccccc2)CCN(Cc2cccc(C#N)c2)CC1	-4
c1ccc(CCNCCCOc2cccc3ccccc23)cc1	12*	TbREL1 conf=10
CC(=O)CSc1nc(N)c(C#N)c(-c2cccs2)c1C#N	3
COC(=O)C1=C(C)N(Cc2ccccc2C(F)(F)F)C(=NCc2ccc(C(F)(F)F)cc2)NC1c1ccc(Cl)cc1 (centres undefined)	12*	TbREL1 conf=18*
O=C1CC(N2CCN(S(=O)(=O)c3ccccc3F)CC2)C(=O)N1c1ccccc1F (centres undefined)	11*	TbREL1 conf=-3
CCOC(=O)C1CCN(C(=O)C(C)(C)NC(=O)Nc2ccc(OC)c(Cl)c2)CC1	-3
CCn1c(COc2ccc(Cl)cc2)nnc1SCC(=O)Nc1ccc(Oc2ccccc2)cc1	0
COc1cccc(C2NC(=S)N(Cc3ccc(F)cc3)C(C)=C2C(C)=O)c1 (centres undefined)	-7
COC(=O)c1ccccc1-c1c2ccc(=N)cc-2oc2cc(N)ccc12	-167
O=C(SCC(O)C(O)CS)c1cccs1 (centres undefined)	18*	TbREL1 conf=4
C#CCOCCOCCOCCNc1nc(N2CCOCC2)nc(N2CCN(C(=O)[C@H](CCC(=O)O)n3cc(C(N)CO)nn3)CC2)n1 (some centres undefined)	16*	TbREL1 conf=5
COc1ccccc1-c1c(C)nn2c(N3CCC(C(N)=O)CC3)cc(C)nc12	4
Cc1ccc(-c2nc3ncccn3c2NC(=O)c2ccccc2)cc1	10
O=C(Cc1c[nH]c2ccccc12)Nc1ccc(Nc2ccncc2)cc1	2
CCC(=O)Nc1ccc2c(c1)C(=O)c1ccccc1C2=O	14*	TbREL1 conf=2
O=C(Nc1nc2ncccn2c1-c1ccc(F)cc1)c1ccc(F)cc1	-4
COc1cc(C(=O)N2CCN(c3cccc(C)c3C)CC2)ccc1OCC(=O)N1CCOCC1	13*	TbREL1 conf=0
COc1cc(C(=O)/C=C/c2cccnc2)c([N+](=O)[O-])cc1OC	2
O=c1c(-c2ccc(O)cc2)coc2cc(OC3OC(CO)C(O)C(O)C3O)cc(O)c12 (centres undefined)	0
CCOc1ccc(-n2c(SCC(=O)Nc3ccccc3-c3ccccc3)nnc2-c2ccccc2)cc1	-1
O=C(NCC(c1ccccc1)c1ccccc1)[C@H](Cc1c[nH]c2ccccc12)NC1(C(=O)NC2CCCCC2)CCC1	-5
Cc1cccc(-c2nnc(SCc3cccc4ccccc34)n2-c2ccc(Cl)cc2)c1	4
COc1ccc(-c2cc(-c3nnc(SCC(=O)Nc4ccc(-c5nc6ccc(C)cc6s5)cc4)n3N)[nH]n2)cc1	7
CC(C)Oc1ccc(CNCCC2(C(C)C)CCOC(C)(C)C2)cc1 (centres undefined)	2
SMILES	TbREL1 primary	others
COc1ccc(N2CCN(CCNS(=O)(=O)c3ccccc3[N+](=O)[O-])CC2)cc1	-6
C#CCOCCOCCOCCNc1nc(N2CCN(C(=O)[C@H]([C@@H](C)CC)n3cc([C@@H](N)CO)nn3)CC2)nc(N2CCN(C(=O)[C@H](CCCCN)n3cc([C@@H](N)CO)nn3)CC2)n1	5
Cc1nn(-c2ccccc2)c2sc(C(=O)NCc3ccc4c(c3)OCO4)cc12	2
CCOC(=O)C1CCCN(S(=O)(=O)c2cc3c(cc2Br)CCN3C(=O)CC)C1 (centres undefined)	-3
Cc1nc2c(C(=O)N3CCCC3)cnn2c(C)c1Cc1c(F)cccc1Cl	7
CCCCCC[N+](C)(C)CC/C=C1/c2ccccc2Sc2ccc(Cl)cc21	14*	TbREL1 conf=14*
Cc1ccc(-n2c(SCc3cccc4ccccc34)nnc2-c2ccccn2)cc1	0
Cc1cc(O)cc(=O)n1-c1ccc(Cl)c(C(F)(F)F)c1	-3
CC(O)c1nc2ccccc2n1C/C=C/c1ccccc1 (centres undefined)	1
Cc1onc(C(=O)N2CCN(C(c3ccc(Cl)cc3)c3ccc(Cl)cc3)CC2)c1[N+](=O)[O-]	-2
O=C(NCCNC(=O)c1ccccn1)c1ccc(Cl)cc1	3
O=S(=O)(c1sccc1Br)n1c(CN2CCOCC2)nc2ccccc21	-4
Cc1nn(-c2ccccc2)c(C)c1/C=N\NC(=O)CSc1nc2ccccc2n1Cc1ccc(Cl)cc1	1
Cc1ccc(C(=O)NN2C(=O)c3ccc(S(=O)(=O)c4ccc(C(=O)O)cc4)cc3C2=O)cc1	3
C=CCNCCCCOc1c(Cl)cc(C)cc1Br	7
S=C(NCc1ccc(Cl)c(Cl)c1)NCc1ccco1	-1
CS(=O)(=O)c1ccc(C(=O)Nc2nc(-c3ccco3)c(-c3ccco3)s2)cc1	82*	TbREL1 conf=6
CCC(=O)c1ccccc1OCCCN1CCC(Cc2ccccc2)CC1	11*	TbREL1 conf=11*
Cc1cc(C)n(CCC(=O)N/N=C/c2ccc(Cl)c([N+](=O)[O-])c2)n1	-3
COC(=O)[C@]12C[C@H](CC(=O)NCC34CC5CC(CC(C5)C3)C4)C(=O)N(CCc3ccc(OC)c(OC)c3)C1=C[C@H](C(C)C)O[C@@H]2C1CC1	-1
O=C(CNS(=O)(=O)c1ccc(F)cc1)N1CCN(c2ccccn2)CC1	6
Cc1c(C(=O)NCc2ccccc2C(F)(F)F)sc(=O)n1Cc1cccc(C(F)(F)F)c1	2
O=[N+]([O-])c1ccccc1S(=O)(=O)N1CCN(C2CCCC2)CC1	11*	TbREL1 conf=4
COc1ccc(-n2c(Cc3cccs3)nnc2SCC(=O)Nc2ccc(OCc3ccccc3)cc2)cc1	0
Cn1cccc1/C=C1\SC(=S)N(NC(=O)c2ccccc2)C1=O	4
SMILES	TbREL1 primary	others
O=C(/C=C/c1ccc(Cl)cc1)NCCc1ccccc1	0
CN1C(=O)C(c2cn(C)c3ccccc23)(c2cn(C)c3ccccc23)c2ccccc21	-1
C#CCNC(=O)C[C@H]1C[C@@]2(C(=O)OC)C(=C[C@H](C(C)C)O[C@@H]2C2CC2)N(Cc2ccc3c(c2)OCO3)C1=O	4
COC(=O)C1=C(C)N(Cc2cccc(C(F)(F)F)c2)C(=NCc2ccccc2C(F)(F)F)NC1c1ccccc1C(F)(F)F (centres undefined)	16*	TbREL1 conf=24*
CN(c1ccccc1)S(=O)(=O)c1cccc(C(=O)NC2CC(C)(C)NC(C)(C)C2)c1	1
O=C(NCC1CCCO1)C1C2C=CC3(CN(Cc4cccs4)C(=O)C13)O2 (centres undefined)	20*	TbREL1 conf=1
Cc1cc(=O)n(-c2ccc(C(=O)O)cc2)[nH]1	0
CC(=O)Nc1sc2c(c1-c1nc3ccccc3s1)CCCNC2	7
O=C(O)CCCN1C(=O)/C(=C\c2ccc(-c3nc4ccccc4s3)o2)SC1=S	11
CC(C)(C)c1ccc(-c2noc(CCC(=O)NC3CC3)n2)cc1	-3
COc1ccccc1NS(=O)(=O)c1cccc(C(=O)NNC(=O)c2ccc(NC(C)=O)cc2)c1	16*	TbREL1 conf=1
Cc1ccccc1Cn1cc(COC(=O)N(C)Cc2ccccc2)nn1	6
COC(=O)C1=C(C)N(Cc2ccccc2)C(=NCc2ccccc2)N[C@H]1c1ccccc1	5
COC(=O)[C@H]1C[C@]2(C(C=C(C)C)S(=O)(=O)c3ccccc3)c3ccccc3N[C@H]2N1 (some centres undefined)	-1
